From PubChem BioAssay AID1030 (National Center for Advancing Translational Sciences (NCATS), 2008)
About 16,000 (7.3%) of roughly 220,000 compounds were called active. Where a call stands in place of a potency, no number is given. Inconclusive results (about 25%) are left out. Calls follow the shape of the dose curve; as a rule, active = well fitted inhibition curve with a large enough effect (not every such curve was filed as active); inconclusive = small, poorly fitted or top-dose-only effect, or another doubt; inactive = no such curve, though single readings can be large or run the other way. Only a selection was taken, and actives are over-represented in it overall.

Biological target: Aldehyde dehydrogenase 1A1 (Homo sapiens) (UniProt P00352)
Experiment: qHTS Assay for Inhibitors of Aldehyde Dehydrogenase 1 (ALDH1A1)
Conditions: Purified ALDH1A1, NADH fluorescence, propionaldehyde substrate; series mostly up to 75.3 µM
Potency is read from the fitted curve at half-maximal effect.

Chain of Aldehyde dehydrogenase 1A1 (Homo sapiens) (P00352 whole entry, looked up): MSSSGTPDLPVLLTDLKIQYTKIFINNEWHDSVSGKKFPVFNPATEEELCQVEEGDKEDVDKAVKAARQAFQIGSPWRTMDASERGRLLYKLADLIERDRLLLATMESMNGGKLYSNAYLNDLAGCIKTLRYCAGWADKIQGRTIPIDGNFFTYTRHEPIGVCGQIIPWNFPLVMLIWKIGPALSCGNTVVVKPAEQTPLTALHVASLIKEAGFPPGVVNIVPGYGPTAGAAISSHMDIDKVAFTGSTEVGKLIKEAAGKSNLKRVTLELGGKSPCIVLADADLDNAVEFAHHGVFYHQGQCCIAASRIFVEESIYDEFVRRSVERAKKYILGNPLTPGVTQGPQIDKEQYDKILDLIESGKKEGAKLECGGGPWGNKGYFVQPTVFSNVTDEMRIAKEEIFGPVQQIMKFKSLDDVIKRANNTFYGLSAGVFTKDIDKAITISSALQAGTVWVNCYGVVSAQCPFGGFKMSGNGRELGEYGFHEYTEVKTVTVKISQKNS

SMILES	Potency
Cc1ccc(SCCC(=O)NCc2ccccn2)cc1	inactive
CS(=O)(=O)N(CC(=O)N/N=C/c1ccccn1)c1ccc(Oc2ccccc2)cc1	inactive
Cc1cc(C(=O)N/N=C/c2ccccc2[N+](=O)[O-])c(C)o1	inactive
CC(=O)c1ccc(NC(=O)C(C)NCc2ccc(Cl)cc2)cc1 (stereo not drawn)	inactive
COc1ccc(-n2nc3c(c2NC(=O)c2ccc(N4C(=O)CCC4=O)cc2)CSC3)cc1	inactive
S=c1[nH]nc(CSCc2ccc(Cl)cc2Cl)n1-c1ccccc1	3.55 µM (active)
C=CCOC(=O)C1=C(C)NC(SCC(=O)OCC)=C(C#N)C1c1ccc(C)cc1 (stereo not drawn)	inactive
O=C(Nc1cccc(OCC(=O)N2CCOCC2)c1)C1CCCCC1	inactive
OCCC1CN(Cc2cnc(-c3ccccc3)s2)CCN1CCc1ccccc1 (stereo not drawn)	inactive
CCOC(=O)c1sc(NC(=O)c2ccncc2)nc1C	inactive
COc1cccc(NC(=O)Cc2ccc(C)cc2)c1	inactive
CC1(C)Cc2cccc(OCC(=O)N3CCN(c4ccc([N+](=O)[O-])cc4)CC3)c2O1	10 µM (active)
COc1ccc(C2CC(c3ccccc3)=NN2C(=O)COC(=O)COc2ccccc2)cc1 (stereo not drawn)	inactive
COc1ccc(N2CCN(C(=O)CSc3ncnc4c3cnn4-c3ccc(OC)cc3)CC2)cc1	inactive
CC(=O)N(CCCN(C)C)c1nc2ccc(C)cc2s1	inactive
COc1ccc2[nH]cc(CCNc3ncnc4ccc(-c5ccc(C(=O)N(C)C)cc5)cc34)c2c1	25.1 µM (active)
COc1cccc(NCCC(=O)c2cccc([N+](=O)[O-])c2)c1	0.224 µM (active)
COc1cccc([C@@H]2Oc3ccc(Br)cc3C(=O)[C@H]2OC(=O)NCc2ccc3c(c2)OCO3)c1	inactive
Cc1cc2nc3c(=O)n(Cc4ccccc4)c(=O)[nH]c3nc2cc1N	12.6 µM (active)
CCOC(=O)Cn1c(N)c(C(=O)OC)sc1=S	inactive
CC1CC(C)CN(S(=O)(=O)c2ccc(C(=O)NN3CCOCC3)cc2)C1 (stereo not drawn)	inactive
CC(=O)N1N=C(c2ccccc2)OC1c1cccnc1 (stereo not drawn)	inactive
Cc1ccc(OCCCC(=O)N2CCOCC2)c(C)c1	inactive
CC(=O)c1ccc(NC(=O)N[C@@H](Cc2ccccc2)C(=O)O)cc1	inactive
COc1ccc(Br)c2c1C(=O)CC2	inactive
CCOC(=O)C1CCN(C(=O)C2(NC(=O)Nc3cccc(F)c3)CCCCC2)CC1	inactive
NS(=O)(=O)c1ccc(NC(=O)COC(=O)c2ccco2)cc1	inactive
O=C1[C@@H]2C(c3cccnc3)=NO[C@@H]2C(=O)N1c1ccc(Cl)cc1Cl	3.55 µM (active)
